Experimental data from PubChem BioAssay.
Values joined by “and” are separate entries in the source; they are usually repeats but may differ in a detail not shown here. Equal entries are not always repeated. The source holds several records for some structures; these can differ, active in one and inactive in another. Active and inactive are the calls of the source. Unless noted, the rule behind the calls is not given here.

What was measured:
[1] = compounds altering circadian rhythm period length – cell-based, LOPAC library, luminescence reporter (AID 2774); conditions: circadian reporter cells, at 7 µM, actives lie on both sides;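 note: values are relative to mean of DMSO wells on each plate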
[2] = system: Hepatitis C virus NS3 helicase; assay: blockers of NS3h binding to ssDNA – biochemical, fluorescence polarization, LOPAC1280 library, primary screen (AID 687035; in the data active = inhibition above about 37%); conditions: Purified HCV NS3 helicase, Cy5-dT15 ssDNA binding fluorescence polarization; stronger effect = higher value; concentration not given here
[3] = compounds altering Cy5-DNA-NS3h complex signal – biochemical, LOPAC1280, artefact control for HCV NS3 helicase inhibitor project (AID 687037); conditions: Cy5-DNA-NS3h complex fluorescence interference counterscreen
[4] = system: Aerobactin synthetase IucA (Klebsiella pneumoniae); assay: inhibition of K. pneumoniae IucA enzyme – biochemical, Tocris library, absorbance (AID 1345561); conditions: purified IucA enzyme assay, absorbance (OD) read-out; stronger effect = lower value;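 tested at 8 µM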;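 note: 100% = enzyme without compound and 0% = no enzyme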
[5] = viability loss with induced miR-34 in A549 – imaging, A549 dox-inducible miR-34, nuclei and caspase counts, primary screen (AID 1347080;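 active = compounds whose cell count with miR-34 switched on is under 0.7 times the count with it off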); conditions: A549 miR-34 inducible, Hoechst nuclei count, 48 h
[6] = blockers of cellular phospholipid synthesis – cell-based, LOPAC library, screen 4, primary screen (AID 1347384); conditions: animal cells, phospholipid biosynthesis inhibition screen; at 10 µM
[7] = galactose survival enhancers in mitochondrial complex I cybrids – cell-based, galactose medium, ATP luminescence, primary screen (AID 1645843;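 active = z-score of at least 1.8 in each of two replicates, scored against plate mean and spread of sample wells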;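 note: positive z means more ATP and so rescue of galactose-driven cybrid death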); conditions: complex I mutant cybrid cells, 72 h, stronger effect = higher value
[8] = stronger effect = lower value, cell number ratio, induced over uninduced
[9] = measured here: relative caspase fold change +Dox/-Dox
[10] = measured here: total cells with miR-34 induction, stronger effect = lower value
[11] = measured here: total cells without miR-34 induction

Compound	period change [1]	inhibition [2]	fluorescence ratio (interference) [3]	remaining activity [4]	fold change [5, 8]	fold change [5, 9]	cell count [5, 10]	cell count [5, 11]	outcome [6]	z-score [7]
Cn1cc(C(=O)OCC2CCN(CCNS(C)(=O)=O)CC2)c2ccccc21	0.07 h (inactive)	-1% (inactive)	1 (inactive)	123% (inactive)	1.06 (inactive) and 0.932 (inactive)	1.51 and 0.946	9310 and 9140	8780 and 9810	inactive	-0.825 (inactive) and -0.425 (inactive)
CNC(=O)c1cc2c(cn1)[nH]c1ccccc12	-0.24 h (inactive)	0% (inactive)	1 (inactive)	99.6% (inactive)	0.95 (inactive) and 0.891 (inactive)	1.84 and 0.981	8950 and 7610	9420 and 8540	inactive	2.76 (active) and 1.85 (inactive)
NC(N)=NC(N)=Nc1cccc(Cl)c1	0.15 h (inactive)	-4% (inactive)	1 (inactive)	77.4% (inactive)	0.947 (inactive) and 0.85 (inactive)	1.12 and 1.01	10300 and 7530	10900 and 8860	inactive	-0.165 (inactive) and -0.935 (inactive)
NC(=O)CNCCC(c1ccccc1)c1ccccc1	-0.275 h (inactive)	0% (inactive)	1.1 (inactive)	72.6% (inactive)	0.993 (inactive) and 0.866 (inactive)	1.46 and 1.33	9880 and 8250	9950 and 9520	inactive	-0.185 (inactive) and 0.085 (inactive)
CC1CCN(CC[C@H]2CCCN2S(=O)(=O)c2cccc(O)c2)CC1	0.055 h (inactive)	-3% (inactive)	1 (inactive)	106% (inactive)	0.975 (inactive) and 0.908 (inactive)	1.72 and 0.97	9460 and 8490	9700 and 9350	inactive	-0.155 (inactive) and -0.32 (inactive)
COc1cc2c(CCNC(C)=O)c[nH]c2cc1Cl	-0.08 h (inactive)	-1% (inactive)	1 (inactive)	94.8% (inactive)	1.06 (inactive) and 0.902 (inactive)	2.61 and 0.855	9840 and 8550	9250 and 9470	inactive	0.525 (inactive) and -0.185 (inactive)
CCCN(CC1CC1)c1nc(C)nc(Nc2c(Cl)cc(Cl)cc2Cl)c1Cl	0.125 h (inactive)	-2% (inactive)	1 (inactive)	116% (inactive)	1.08 (inactive) and 0.941 (inactive)	0.691 and 0.818	9180 and 7650	8510 and 8120	inactive	-1.02 (inactive) and -0.83 (inactive)
COC(=O)[C@H](NC(=O)c1cc(-c2ccccc2)nc2ccccc12)c1ccccc1	-0.11 h (inactive)	-1% (inactive)	1 (inactive)	100% (inactive)	1 (inactive) and 0.927 (inactive)	0.906 and 0.535	9010 and 8560	8980 and 9240	inactive	0.22 (inactive) and -0.03 (inactive)
CC(=O)NNC(=O)N1Cc2ccccc2Oc2ccc(Cl)cc21	-0.025 h (inactive)	-1% (inactive)	1 (inactive)	100% (inactive)	0.965 (inactive) and 0.956 (inactive)	0.954 and 0.9	10200 and 8650	10600 and 9060	inactive	1.17 (inactive) and 0.635 (inactive)
C[C@@H](CN1CCC(Cc2ccccc2)CC1)[C@@H](O)c1ccc(O)cc1	0.12 h (inactive)	-3% (inactive)	1 (inactive)	113% (inactive)	0.971 (inactive) and 0.906 (inactive)	0.907 and 0.699	9590 and 8970	9880 and 9910	inactive	-1.21 (inactive) and -0.605 (inactive)
CCCc1c(-c2ccc(O)cc2)nn(-c2ccc(O)cc2)c1-c1ccc(O)cc1	0.165 h (inactive)	-1% (inactive)	1 (inactive)	109% (inactive)	1.09 (inactive) and 0.887 (inactive) and 1.03 (inactive)	1.1 and 0.322 and 0.755	8030 and 5050 and 7250	7380 and 5690 and 7020	inactive	1.27 (inactive) and 1.6 (inactive)
O=C(O)C1=CCCN(CCON=C(c2ccccc2)c2ccccc2)C1	-0.05 h (inactive)	1% (inactive)	1 (inactive)	122% (inactive)	1.08 (inactive) and 0.953 (inactive)	0.8 and 1.02	9470 and 9840	8800 and 10300	inactive	0.145 (inactive) and -0.05 (inactive)
NCC(O)(CS(=O)(=O)O)c1ccc(Cl)cc1 (stereo not given)	0.035 h (inactive)	-2% (inactive)	1 (inactive)	105% (inactive)	0.977 (inactive)	2.17 and 0.803	9480 and 8580	9700 and 8780	inactive	0.265 (inactive) and -0.115 (inactive)
N#Cc1cc2nc(O)c(O)nc2cc1[N+](=O)[O-]	0.03 h (inactive)	-1% (inactive)	1 (inactive)	114% (inactive)	1.02 (inactive) and 0.856 (inactive)	1.08 and 1.89	9680 and 8420	9500 and 9840	inactive	0.385 (inactive) and 0.185 (inactive)
C[C@H](NC(=O)/C(C#N)=C/c1ccc(O)c(O)c1)c1ccccc1	0.035 h (inactive)	-1% (inactive)	1 (inactive)	111% (inactive)	0.957 (inactive) and 0.876 (inactive)	2.11 and 1.78	6810 and 7420	7120 and 8470	inactive	-1 (inactive) and -0.545 (inactive)
COc1ccc(NC(=O)c2ccc(-c3ccc(-c4noc(C)n4)cc3C)cc2)cc1N1CCN(C)CC1	0.065 h (inactive)	-3% (inactive)	0.9 (inactive)	119% (inactive)	0.954 (inactive) and 1.08 (inactive)	0.805 and 0.587	510 and 1390	535 and 1290	inactive	-1.29 (inactive) and -0.715 (inactive)
COC(=O)C1=C(C)NC(C)=C([N+](=O)[O-])C1c1ccccc1C(F)(F)F (stereo not given)	0.05 h (inactive)	-5% (inactive)	0.9 (inactive)	124% (inactive)	1.01 (inactive) and 1 (inactive) and 0.845 (inactive)	1.21 and 1.49 and 0.884	9160 and 5080 and 7400	9050 and 5080 and 8750	inactive	-0.7 (inactive) and -0.625 (inactive)
